Experimental data: PubChem BioAssay (NCI)
This is part of a sample that, as a whole, favours compounds with a hit. Of some 83,000 tested, about 20% had one in any assay.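 In brief: 96-well plates, 48 h treatment, single concentration, percent growth endpoint.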 Values without a mark were called inactive. Calls of active or inactive are those of the source. Rule for the calls: active = growth percent below 10; inactive = the rest.

test system: SK-MEL-5 melanoma; test: NCI-60 one-dose screen, 48 h (100 = growth as untreated, 0 = no growth, -100 = all killed); details: 10 µM unless noted

| SMILES | growth |
| --- | --- |
| CS(=O)(=O)Nc1cc(-c2ccc3ncnc(Nc4ccc5c(cnn5Cc5ccccn5)c4)c3c2)cnc1Cl | 77.7% |
| CO[C@H]1/C=C(/C)CCC[C@H](C)[C@H](O)[C@@H](C)C(=O)C(C)(C)[C@@H](O)CC(=O)O[C@@H]1/C(C)=C/c1csc(C)n1 | 20.6% |
| COc1ccc2nc3ccc(OC)cc3c(SCCCN)c2c1 | 108% |
| CCCCCCCCCCCCCCCC(N)c1ccccc1 (stereo not given) | 87.8% |
| CC1=C(Nc2ccc(N3CCN(C)CC3)cc2)C(=O)c2cncnc2C1=O | 81.5% |
| CN(C)c1ccc(/C=C/C(=O)c2ccc(-n3cc(CN4CCN(c5cc6c(cc5F)c(=O)c(C(=O)O)cn6C5CC5)CC4)nn3)cc2)cc1 | 79% |
| CCN(CC)c1nc(SCc2ccccc2Cl)ncc1C | 83.8% |
| CCN1CCN(Cc2cn(CC(=O)Nc3ccc4c(ccn4Cc4ccccc4)c3)nn2)CC1 | 99.9% |
| O=C(O)[C@@H]1c2ccccc2-c2ccccc2[C@H]1C(=O)O | 110% |
| O=C1CC(N2C(=O)/C(=C/C(Cl)=C\c3ccc([N+](=O)[O-])cc3)SC2=S)C(=O)N1c1ccc(Cl)cc1 (stereo not given) | 59.9% |
| CCc1ccc(Oc2cn[nH]c2-c2ccc(OCCc3ccc(F)cc3)cc2O)cc1 | 97.5% |
| CC1(C)CCC(S(=O)(=O)c2ccc3c(c2)/C(=N\O)c2cc(S(=O)(=O)N4CCC(O)(c5cccc(C(F)(F)F)c5)CC4)ccc2-3)CC1 | -92.7% (active) |
| Cc1cc(Cl)ccc1Nc1nc(C(F)(F)F)ccc1C(=O)N/N=C/c1ccc([N+](=O)[O-])cc1 | 84.7% |
| CCOC(=O)c1[nH]c(=O)c2c(C)nc(-c3ccccc3)cc2c1O | 96.7% |
| Oc1ccc(CN2CCC(N3CCCCC3)CC2)c2cccnc12 | -29.4% (active) |
| COc1cccc([C@H]2c3[nH]c4ccccc4c3C[C@H]3C(=O)N(CCCCCCC(=O)NO)CC(=O)N23)c1 | 49.8% |
| C=CC(=O)NCc1ccc(Nc2nccc(-c3ccc(N4CCCC4)c(C#N)c3)n2)cc1 | 35.7% |
| CC1=C(C(=O)OC(C)C)C(c2ccc3c(c2)OCO3)NC(=S)N1 (stereo not given) | 98.5% |
| CCOC(=O)Cn1c(O)c(N=Nc2ccc(S(N)(=O)=O)cc2)c2cc(Br)ccc21 | 88.3% |
| O=C(Cn1c2c(c3ccccc31)CCCC2)Nc1ccc(-c2nc3ccccc3s2)cc1 | 93.6% |

| SMILES | growth |
| --- | --- |
| COC(C(=O)[C@@H](O)[C@@H](C)O)[C@@H]1Cc2cc3cc(O[C@H]4C[C@@H](O[C@H]5C[C@@H](O)[C@H](O)C(C)O5)[C@H](O)C(C)O4)c(C)c(O)c3c(O)c2C(=O)[C@H]1O[C@H]1C[C@@H](O[C@H]2C[C@@H](O[C@H]3C[C@@H](O)[C@H](OC)C(C)O3)[C@@H](O)C(C)O2)[C@H](O)C(C)O1 (stereo not given in full) | -36.9% (active) |
| CCCCCCCCn1ccc2cc(NC(=O)CN3CCN(c4nc(C)cc(Cl)n4)CC3)ccc21 | 91.1% |
| COc1ccc(/C=N/NC(=O)CCN2c3ccccc3Sc3ccccc32)cc1 | 70.4% |
| CNC(=O)c1cc(Oc2ccc3c(c2)sc2nc(-c4cc(OC)c(OC)c(OC)c4)cn23)ccn1 | -13.9% (active) |
| CCCCCCNC(=O)Oc1ccc(/C(=C(/C)Cc2ccc(OC)cc2)c2ccc(OCCCN(C)C)cc2)cc1 | 6.74% (active) |
| Cn1ccnc1C(=O)C(=O)Nc1ccc(CC(=O)Nc2ccccc2)cc1 | 101% |
| C=CCc1c(O)c(C(=O)/C=C/c2ccc(Cl)cc2)c(OC)c2ccoc12 | 52.6% |
| C=C(CNCCc1ccc(O)cc1)[C@@H]1CC[C@]2(CO)CC[C@]3(C)[C@H](CC[C@@H]4[C@@]5(C)CCC(NCCO)C(C)(C)[C@@H]5CC[C@]43C)[C@@H]12 (stereo not given in full) | -94.2% (active) |
| CCOC(=O)CNP(=O)(OC[C@@H](Cc1ccccc1)NC(=O)c1cc2ccccc2s1)Oc1ccccc1 (stereo not given in full) | 88.2% |
| COc1ccc(OC)c(C(=O)/C=C/c2cc3c(c(OC)c2OC)OCO3)c1 | 68.4% |
| C=C(C)[C@@H]1CC[C@]2(C)[C@H](CC=C3[C@@H]4[C@H](C)[C@@H](C)CC[C@]4(CO)CC[C@]32C)[C@@]1(C)CCCN | 67.1% |
| O=C1/C(=C/c2ccc(F)cc2)COc2ccc(O)cc21 | 98.5% |
| CN(CCn1sc(=O)n(Cc2ccccc2)c1=O)Cc1ccc2c(Cl)cc(Cl)c(O)c2n1 | 59.5% |
| CCN(CC)CCOc1ccc(C(=C(C)c2ccc(Cl)cc2)c2ccc(OCCN(CC)CC)cc2)cc1 | -98% (active) |
| CC(=O)OC[C@]12CCC(C)(C)C[C@H]1[C@@]1(O)[C@H](O)C[C@@H]3[C@@]4(C)CCCNC(C)(C)[C@@H]4CC[C@@]3(C)[C@]1(C)CC2 | 99.9% |
| Cc1ccc(CNc2ccc(Cl)cc2NCc2ccc(C)c(O)c2)cc1O | 32.7% |
| COc1ccc(C(=O)C2C(c3ccc(OC)cc3)CN(C)C23C(=O)Nc2ccccc23)cc1 (stereo not given) | 99.1% |
| O=C(O)CCCN1C(=O)/C(=C/C(Cl)=C/c2ccccc2)SC1=S | 38.4% |
| O=C1/C(=C/c2ccc(Cl)cc2)COc2ccc(O)c(O)c21 | 56% |
| COc1cc(CNC(=O)/C=C/C=C/c2ccc3c(c2)OCO3)ccc1OCc1cn(-c2ccc(C)c(C)c2)nn1 | 81.7% |
